About 95 (4%) of roughly 2,400 compounds were called active. Inconclusive results (about 3%) are left out. Not all results are given here. Measured potencies and affinities stand elsewhere. A number with no mark means an inactive call.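 The calls were made as follows: active = compounds lowering signal whose fitted AC50 is at most ten times the top tested dose; inconclusive = flat fit with moderate inhibition, or poor curve fit; inactive = the rest.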

The text below walks through data of PubChem BioAssay AID493083 (Broad Institute, 2011).

The assay in a line: decrease of heat-induced HSF-1 GFP reporter, dose response, NIH3T3 R4 cells, GFP/RFP, cherry-pick, set 3 (AID 493083).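 Also: 0% = neutral control wells and -100% = didemnin B positive control.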 The conditions noted are these: NIH3T3 R4 HSF-1 GFP reporter, heat shock, 48 h; series mostly up to 19.5 µM; activity change, negative = inhibition: at the top concentration.
For `NS(=O)(=O)c1ccc(CCNC(=O)c2ccc(C#CC3(O)CCCCC3)cc2)cc1`, the “activity change, negative = inhibition” value is -11%. For `COc1cccc(/C=N/NC(=O)c2cnccn2)c1` the value was -11.7%; for `CC1CCN(CC(=O)c2cccs2)CC1`, -0.687%; for `N/C(=N\OC(=O)Cc1ccccc1[N+](=O)[O-])c1cccnc1`, -2.18%. The value for `Cc1ccc(S(=O)(=O)c2ccc(Oc3ccccc3)cc2)cc1` was 6.62%. For `COc1cc(NS(=O)(=O)c2ccc(C)cc2)c2ncccc2c1` the value was 152%; for `O=C(Cc1ccc(O)cc1)NC1CCCCCC1`, 2.64%. Take `Fc1ccc(-c2nc3c(-c4ccc(Cl)cc4)cnn3cc2CCN2CCOCC2)cc1`: the “activity change, negative = inhibition” value was 6.99%.

As for `COc1ccc(-n2cc([N+](=O)[O-])c(=O)c3ccc(Cl)cc32)cc1`, the “activity change, negative = inhibition” value is -4.31%. For `O=[N+]([O-])c1ccc(O)c(C=Nc2ccc3oc(Cc4ccc(Cl)cc4)nc3c2)c1`, the “activity change, negative = inhibition” value is 2.32%.

Consider `CC(=O)c1ccc(OCC(O)CN2CCN(Cc3ccc4c(c3)OCO4)CC2)cc1` (configuration not stated), for which the “activity change, negative = inhibition” value is -11.3%. For `COc1ccc(C(=O)NC(=S)NNC(=O)c2ccco2)cc1` the value was -5.87%; for `CNC(=S)N(CCc1c(C)[nH]c2ccc(C)cc12)Cc1cc(OC)c(OC)c(OC)c1`, 6.85%; for `CC1CCC2(CC1)N=C(N)Nc1nc3ccccc3n12` (configuration not stated), 22.7%. Take `COc1ccc(C(=O)NNC(=O)c2ccccn2)cc1`: the “activity change, negative = inhibition” value was 1.89%.

`COc1ccc(OC)c(-c2cc(C(=O)N/N=C/c3cc(OC)c(OC)cc3OC)c3ccccc3n2)c1`: the “activity change, negative = inhibition” value was 6.57%. For `CC(C)Nc1nnc(Sc2ccc(Cl)cc2[N+](=O)[O-])s1` the value was 6.78%; for `Cc1ccc2nc(CSc3nc(C)ccc3C#N)[nH]c2c1`, 5.73%; for `CC(/C=C/c1ccc2c(c1)OCO2)=N/NC(=O)c1ccncc1`, 25.8%. Regarding `COCCN(C(=S)Nc1c(C)cccc1C)C(C)c1cccnc1` (configuration not stated), the “activity change, negative = inhibition” value was -2.92%. For `COCCCn1c(-c2ccco2)nc2ccccc2c1=O` the value was -0.204%; for `N#Cc1c(N)n(-c2ccccc2N)c2nc3ccccc3nc12`, -3.31%; for `COc1ccccc1C(=O)NCC(=O)N/N=C/c1ccc2c(c1)OCO2`, 3.39%. The value for `NS(=O)(=O)c1ccc(NC2=CC(=O)C(=O)c3ccccc32)cc1` was -26%; that for `CN(Cc1nc(-c2ccccc2)no1)C(=O)c1ccc2c(c1)OCO2` was 2.75%; that for `COc1cccc(-c2c(NC(C)=O)n(C)c3ccccc3c2=O)c1` was -3.87%. For `COc1ccc(NC(=O)c2cc(CN3C(=O)c4ccccc4C3=O)ccc2OC)cn1` the value was 3.72%. Regarding `COc1ccc(/C=N/NC(=O)c2cc(-c3cccn3C)n[nH]2)cc1OC`, the “activity change, negative = inhibition” value was 1.97%.

As to `C=CCn1c(CCCNC(=O)C(C)(C)C)nc2ccccc21`, the “activity change, negative = inhibition” value was 5.13%. In the case of `Cc1ccc(NC(=S)NC2CC3CCC(C2)N3Cc2ccco2)cc1C` (configuration not stated), the “activity change, negative = inhibition” value was 2.77%. The value for `COc1ccc(N2CCN(C(=O)c3ccc(NS(=O)(=O)c4ccccc4)cc3)CC2)cc1` was 21.2%; that for `COC(=O)c1cc2ccsc2n1Cc1nc(-c2ccc(Cl)cc2)oc1C` was 3.21%. For `COc1ccccc1/C=C/CN1CCC(Oc2cc(C(=O)NC3CC3)ccc2OC)CC1` the value was 7.7%.

As for `CC(NO)/C(=N\O)c1cccs1` (configuration not stated), the “activity change, negative = inhibition” value is 1.92%. For `COC(=O)C1=C(C(=O)OC)[C@@H]2N(C)c3ccccc3[C@@]23C[C@@H](C(=O)OC)N(C(=O)CC(C)C)C3=N1` the value was 0.888%; for `CCN1CCN(CCNC(=O)CCCCCn2c(=O)[nH]c3cc(C(=O)OC)ccc3c2=O)CC1`, -7.53%; for `O=C(COC(=O)c1ccccc1SCC(=O)N1CCCC1)NC1CCS(=O)(=O)C1` (configuration not stated), 1.73%.

For the compound `Cc1ccc(S(=O)(=O)N2CCCC(C(=O)NCCc3ccc4c(c3)OCO4)C2)cc1` (configuration not stated), the “activity change, negative = inhibition” value was 13.8%. For `FC(F)Oc1ccc(NC(=S)NNc2ccnc3cc(Cl)ccc23)cc1` the value was 39.7%; for `Cc1ccc(-n2ncc(Br)c(Br)c2=O)cc1`, -70.3%. For `CCc1ccc(C(=O)Cn2ncc(Cl)c(Cl)c2=O)cc1` the value was -74.6%. The value for `CCCCCn1c(SCC(=O)CC(=O)OCC)nc2cc(C(=O)N3CCC(C(N)=O)CC3)ccc2c1=O` was -1.23%.

Consider `CC(=O)Nc1cc[n+](C(C)C(=O)c2ccccc2)cc1` (configuration not stated), for which the “activity change, negative = inhibition” value was -10.5%. The value for `COc1cccc(-n2ccnc2SCC(=O)Nc2ccccc2F)c1` was 9.89%; that for `O=C(CCc1ccccc1)Nc1cccc([N+](=O)[O-])c1` was 9.15%; that for `O=C(NN=C1CCCCCCCCCCC1)c1ccccc1F` was 4.34%. For the compound `COc1ccc(-n2nc(C(=O)NCC(=O)NCc3ccccc3OC)c3ccccc3c2=O)c(OC)c1`, the “activity change, negative = inhibition” value is -1.43%.

Regarding `O=C(NC1CCCCC1)C(c1ccco1)N(C(=O)c1csnn1)c1ccc(Cl)cc1` (configuration not stated), the “activity change, negative = inhibition” value was 0.074%. The value for `CCC(C)NC(=O)C1(C)CCC(=O)N1Cc1ccccc1OC` (configuration not stated) was -0.568%; that for `O=C(O)CSc1nc(-c2ccccc2)nc2c1oc1ccccc12` was -7.46%. For `CNC(=O)c1ccsc1NC(=O)c1ccc(Cl)s1` the value was -0.254%. The value for `Cc1ccc(OCC(=O)NCCNC(=O)c2ccco2)cc1C` was -0.642%; that for `CCCCn1c(SCC(=O)NCc2ccco2)nc2c(sc3ccccc32)c1=O` was -2.75%. As for `COc1ccc(C2=NN(S(C)(=O)=O)C(c3cccs3)C2)cc1OC` (configuration not stated), the “activity change, negative = inhibition” value is 0.996%. For `O=C(CCl)N1N=C(c2cccs2)CC1c1ccco1` (configuration not stated) the value was 111%; for `Cn1c(=O)c2ccccc2n(Cc2ccccc2Cl)c1=O`, 62.4%; for `COc1c([N+](=O)[O-])c(=O)oc2ccccc12`, -1.45%.

As to `C/C(=N\NC(=O)c1nnn(-c2nonc2N)c1C(C)C)c1ccncc1`, the “activity change, negative = inhibition” value was -3.27%. The value for `COc1ccc(/C=N/NC(=O)Nc2cccc3nsnc23)cc1OC` was 12.9%. For `COc1ccc(CNC(C)CCc2ccccc2)cc1` (configuration not stated) the value was -3.43%. For `CCOc1ccc(NC(=O)CN(C)C(=O)c2ccc(N3CCCC3)c([N+](=O)[O-])c2)cc1OCC` the value was 4.14%. For `COc1cccc(N2CCN(C(=S)Nc3cc(C)cc(C)c3)CC2)c1`, the “activity change, negative = inhibition” value is -4.49%. On to `CC(CCCC(C)(C)O)NC(=O)c1ccc2oc(CCc3ccccc3)nc2c1` (configuration not stated), for which the “activity change, negative = inhibition” value is 1.71%. The value for `COc1ccc(NC(=O)CCc2nnc3ccc(N4CCC(C)CC4)nn23)cc1OC` was -0.697%; that for `O=C(O)c1cccc(NC(=S)N/N=C/c2cccnc2)c1` was -3.91%; that for `CCc1cccc2c(C(=O)COC(=O)c3ccc([N+](=O)[O-])s3)c[nH]c12` was 4.77%. As for `CNC(=S)N/N=C/c1ccc(-c2cccc(C(=O)O)c2)o1`, the “activity change, negative = inhibition” value is -2.88%. The value for `CCOc1ccc(NC(=O)CCCNC(=O)Cn2cnc3sc(C)c(C)c3c2=O)cc1` was -1.07%; that for `CCC(=O)n1nc(-c2cccnc2)nc1NCc1cccs1` was -3.19%; that for `COc1ccc(N=Cc2c(O)ccc3ccccc23)cc1` was 69.2%. Take `O=C1CCCN1CCC1CCN(C(=O)Nc2ccccc2)CC1`: the “activity change, negative = inhibition” value was -0.501%. For `CC(C)CCNC(=O)c1ccc2c(SCC(=O)O)c3c(nc2c1)CCC3` the value was -3.07%; for `COc1ccc(OC)c(NC(=O)C2CCCN(S(=O)(=O)c3c(C)nn(C)c3C)C2)c1` (configuration not stated), -0.401%; for `O=C(NCc1ccncc1)C(=O)Nc1nc(C23CC4CC(CC(C4)C2)C3)cs1`, 33.4%. For `Cc1cccc(C)c1NC(=O)c1cccnc1` the value was -2.88%; for `COc1ccc(C)c2sc(NC(=O)C3=COCCO3)nc12`, -4.67%; for `Cc1ccc(N2C(=O)N(CC(=O)NC(N)=O)C(=O)C2C)cc1` (configuration not stated), -1.14%. For `COc1cccc(Nc2ccc(C(=O)O)cc2N)c1` the value was -0.631%; for `Cn1c(=O)c2c(ncn2CC(=O)Nc2cccc(S(=O)(=O)Nc3ccccc3F)c2)n(C)c1=O`, 8.04%; for `C/C(=N\NC(=O)c1c(C)nc2ccccn12)c1ccc(C(C)(C)C)cc1`, 8.05%. As to `CCOC(=O)c1c(C)[nH]c(C)c1S(=O)(=O)NCCc1cccs1`, the “activity change, negative = inhibition” value was 3.28%. The value for `CCOC(=O)c1c(N2CCCCC2)c2ccccc2[nH]c1=O` was 2.34%; that for `CC(C)(C)c1ccc(/C=N/N2C(=O)CSC2=S)cc1` was -1.35%; that for `O=C(NCCN1CCCCC1)Nc1ccccc1Cl` was -12.4%. The value for `NNC(=S)Nc1ccccc1Cl` was -2.15%.

`CC(C)C(=O)Nc1cccc(-c2nc3ncccc3o2)c1`: the “activity change, negative = inhibition” value is -3.12%.

Regarding `CC(=O)Nc1nn(C)c2nc(C)cc(C)c12`, the “activity change, negative = inhibition” value is -7.96%. With `Cc1cc(C)c(NC(=O)Nc2ccc3c(c2)OCO3)c(C)c1`, the “activity change, negative = inhibition” value is 10.5%.

`O=C(/C(=C(\[O-])c1ccccc1)[n+]1ccc2ccccc2c1)c1ccc([N+](=O)[O-])cc1`: the “activity change, negative = inhibition” value was -3.91%. The value for `CCOC(=O)Cc1cnc(NC(=O)c2ccccc2)s1` was 14.6%. For `CCOC(=O)c1sc(NC(=O)Nc2ccccc2F)nc1C` the value was 2.48%; for `N#Cc1cccc(C#N)c1Oc1ccc(S(=O)(=O)Nc2ccc(Cl)cc2)cc1`, 27.6%; for `CCOC(=O)CCCNS(=O)(=O)c1c(C)ccc2nsnc12`, -5.83%. The value for `COc1ccc(-n2c(C)c(C(C)=O)c(C(C)=O)c2C)cc1` was -9.69%; that for `COc1ccc(/C=C/C(=O)NC(=S)NCCc2ccc(OC)c(OC)c2)cc1` was 0.071%; that for `O=C(O)C1CCC(=O)N(C2CCCCC2)C1c1ccccc1Cl` (configuration not stated) was -8.3%. As to `O=C(CC1C(=O)NCCN1Cc1ccccc1F)NC1CCCCCC1` (configuration not stated), the “activity change, negative = inhibition” value is -11.2%.

`Cc1nn(-c2ccccc2Cl)c(Cl)c1/C=N/Nc1nc2ccccc2s1`: the “activity change, negative = inhibition” value was 8.96%.

`COc1ccccc1-c1nnc(SC2CCc3ccccc3NC2=O)s1` (configuration not stated): the “activity change, negative = inhibition” value was 16.7%. With `N#CCCn1nnc(-c2ccccc2F)n1`, the “activity change, negative = inhibition” value is -4.93%. For `Cc1ccccc1OCC(=O)Nc1ccc2c(c1)C(=O)N(CCC(=O)O)C2=O` the value was -0.08%; for `O=[N+]([O-])c1ccc(Nc2ccc(F)cc2)cc1`, 0.888%. For `COc1nnc(-c2ccc(C(=O)N3C[C@@H]4C[C@H](C3)c3cccc(=O)n3C4)cc2)c2ccccc12` the value was -9.99%. For `COc1ccc(S(=O)(=O)N2CCCC2)cc1C(C)C` the value was 3.89%; for `O=C(N1CCCCC1)N1CCN(S(=O)(=O)c2ccccc2)CC1`, 5.28%. Regarding `CCN(C1CCS(=O)(=O)C1)S(=O)(=O)c1cccs1` (configuration not stated), the “activity change, negative = inhibition” value was -2.59%. For `Cc1ccnc(NC(=O)CS(=O)(=O)c2ccccc2)c1`, the “activity change, negative = inhibition” value was 0.818%. The value for `Cc1c(Cl)cccc1NC(=O)CS(=O)(=O)c1ccccc1` was -2.14%; that for `Cc1ccccc1OCCC(=O)OCC(=O)N1c2ccccc2NC(=O)C1(C)C` was -1.03%; that for `Cc1c(-c2nc(-c3ccc(C(C)(C)C)cc3)no2)n(C)oc1=O` was 1.67%.

Regarding `O=C(NCc1ccncc1)c1ccc(Cl)c(S(=O)(=O)N2CCOCC2)c1`, the “activity change, negative = inhibition” value was 16.6%. The value for `CCOC(=O)c1cnc2ccc(C(=O)OC)cc2c1NCCCN1CCOCC1` was -0.453%.
